Each structure is given as a SMILES string. Values joined by “and” are separate entries in the source; they are usually repeats but may differ in a detail not shown here. Equal values may be shown once. In all, about 410,000 compounds went through this assay and about 18,000 (4.4%) were called active. About 7% were inconclusive and are not listed. Cut-off read from the data, not from the text of the source: active = activity change below about -60%; inconclusive = no clear call, values can overlap the other calls; inactive = above about -39%. The entries come from a sample that favours actives as a whole. More than one record can exist for a structure, and the calls need not agree.
% is set by controls: 0 for no effect and ±100 for the full control effect.

This assay is described as follows: qHTS Assay for inhibitors of the human cytomegalovirus (HCMV). To be noted: HFF cells, HCMV-luciferase reporter, 72 h; at 57.5 µM; stronger effect = lower value. Put shortly: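 Screen run at 2 compound doses on HFFs infected with reporter HCMV, MOI 1 PFU/cell. Luciferase activity from cell lysates at 72 h post infection gave inhibition relative to buffer-only and Salinomycin wells.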
On to `O=C(Nc1cccc2c1N(C(=O)c1ccco1)CCC2)c1ccco1`, for which the activity change, negative = inhibition was -39.1% (inactive). With `O=C(CCNS(=O)(=O)c1ccccc1C(F)(F)F)Nc1ccncc1` the figure was 6.98% (inactive). On to `O=C(Nc1ccc(N2CCN(C(=O)c3ccccc3)CC2)c(Cl)c1)c1ncn[nH]1`, for which the activity change, negative = inhibition is -25.4% (inactive). In the case of `O=C(Nc1cc(C(F)(F)F)ccc1Cl)c1ccc2c(c1)CCN2S(=O)(=O)c1ccccc1`, the activity change, negative = inhibition is -29.1% (inactive). On to `Cc1noc(C)c1S(=O)(=O)N(C)C[C@H]1Oc2c(NC(=O)Nc3ccc4c(c3)OCO4)cccc2C(=O)N([C@H](C)CO)C[C@@H]1C`, for which the activity change, negative = inhibition is 22.1% (inactive). On to `Cc1ccc2ncc(C(=O)Nc3ccc(OC(F)(F)F)cc3)c(=O)n2c1`, for which the activity change, negative = inhibition is 19.1% (inactive). `CC(=O)c1ccc(S(=O)(=O)N2CCN(C(=O)/C=C/c3ccc4ccccc4n3)CC2)cc1`: the activity change, negative = inhibition was -94.7% (active).

For `CCc1ccc(N(CC)c2ncnc3nc[nH]c23)cc1`, the activity change, negative = inhibition is -84.7% (active). As to `Cc1ccc(-n2nc(C)c3c(C)cc(=O)n(CC(=O)Nc4ccc(C(C)C)cc4)c32)cc1`, the activity change, negative = inhibition was 11% (inactive). Under `Cc1ccc(-c2nc(Cn3c(=O)cc(-c4ccccc4)c4c(C)nn(C)c43)c(C)o2)cc1` stands -9.59% (inactive). With `Nc1nnc2c(C(F)(F)F)nc3ccccc3n12` the figure was 1.13% (inactive); with `COc1cccc(CNS(=O)(=O)c2ccc3c(c2)CC(C)N3C(=O)C2CCC2)c1` (stereo not given), -33.4% (inactive) and -60.7% (active). With `CC(=O)Nc1ccc(NC(=O)COC(=O)C2CCC(C(C)(C)C)CC2)cc1` (stereo not given) the figure was -11.6% (inactive); with `Cc1cccc(N2CCN(C3=C(c4ccccc4)C(=O)c4ccccc43)CC2)c1C`, -15.5% (inactive). `[O-][N+]12CCCCC1CCCC2CO` (stereo not given): the activity change, negative = inhibition was -29% (inactive). Turning to `CCOC(=O)c1c(NC(=O)CSc2cn(CCNC(=O)c3cccc(C(F)(F)F)c3)c3ccccc23)sc2c1CCC2`, the activity change, negative = inhibition is -7.22% (inactive). In the case of `Oc1cccc2cc(-c3ccncc3)cnc12`, the activity change, negative = inhibition was -101% (active). On to `O=C(CC1N=C2c3ccccc3N=C(SCc3ccc(F)cc3)N2C1=O)NCc1cccs1` (stereo not given), for which the activity change, negative = inhibition was 30.3% (inactive).

With `CCOc1ccccc1NC(=O)CCn1cnnn1`, the activity change, negative = inhibition was -4.13% (inactive). For the compound `COc1ccc(CC(=O)Nc2ccc(-c3nnc(-c4ccc(C)cc4)o3)cc2)cc1`, the activity change, negative = inhibition is -63.2% (active).

`O=C(O)c1ccc(Nc2nc(-c3ccccc3)c3cc(Br)ccc3n2)cc1`: the activity change, negative = inhibition is 27.8% (inactive). Regarding `CCOC(=O)c1c(N)n(-c2cccc(C)c2C)c2nc3ccccc3nc12`, the activity change, negative = inhibition was 3.84% (inactive).

Consider `COc1ccc(OC)c(CCNc2nc3cnc(-c4cccc(Oc5ccccc5)c4)cc3n2C)c1`, for which the activity change, negative = inhibition is -30.5% (inactive). As for `O=c1c(NCc2cccs2)nccn1-c1ccccc1`, the activity change, negative = inhibition is 54.2% (inactive). As for `CCOc1ccc(Nc2ncnc3scc(-c4ccc(OC)cc4)c23)cc1`, the activity change, negative = inhibition was -22.6% (inactive).

Turning to `O=C(CSc1cccc2cccnc12)N/N=C/c1cccnc1`, the activity change, negative = inhibition is -101% (active). As to `COc1ccc(CN2CCc3nc(Nc4ccccc4)ncc3C2)c(OC)c1OC`, the activity change, negative = inhibition is -16.7% (inactive). Regarding `Cc1ccc(OCC(=O)Nc2ccc(Cl)c(-c3nc4ccccc4[nH]3)c2)cc1C`, the activity change, negative = inhibition is -26.2% (inactive). Under `CC(C)(C)N1C(=O)c2c(C(=O)OCc3ccccc3)[nH]c(-c3ccccc3)c2C1=O` stands -12.2% (inactive); under `CCCCC(CC)CNC(=O)C1CCN(S(=O)(=O)c2cccc3nsnc23)CC1` (stereo not given), -8.64% (inactive); under `Nc1[nH]c(=S)nc2nc(-c3ccccc3)c(-c3ccccc3)nc12`, -3.08% (inactive).

`S=C(NN=Cc1ccccn1)Nc1ccccn1`: the activity change, negative = inhibition is 279% (inactive). Under `Cc1ccc(C(=O)N2CCc3cc(CNC(=O)c4ccc(Br)cc4)ccc32)cc1` stands -17.7% (inactive); under `Cc1ccc(NC(=O)CSc2nc3c([nH]c4ccccc43)c(=O)n2-c2ccccc2)c(C)c1`, -65.4% (active).

In the case of `CCOc1ccc(-c2cc3nc(C4CCN(C(=O)OC(C)(C)C)CC4)c(C(=O)Nc4cccc(CC)c4)cn3n2)cc1`, the activity change, negative = inhibition is -18.2% (inactive). Under `Cc1ccc(Nc2nc3ccccc3nc2-n2nc(C)cc2C)c(Cl)c1` stands 2.84% (inactive). With `COC(=O)CC1=NN(c2nc(C)cc(C)n2)C(=O)C1` the figure was -72.6% (active); with `CCC(C)NC(=O)c1nn(C)c(=O)c2ccccc12` (stereo not given), 29.9% (inactive); with `O=C(NCCS(=O)(=O)NCc1ccc(F)cc1)c1ccccc1`, -9.67% (inactive).

For the compound `CCC(=O)/C=C1\Sc2ccccc2N1CC`, the activity change, negative = inhibition was -68.7% (active).

With `CCOC(=O)C1=C(CC)Nc2ccccc2N=C1N`, the activity change, negative = inhibition was 40.2% (inactive). With `CCc1cccc(-n2nnc(-c3nsc(NC(=O)c4ccc(C)cc4)n3)c2C)c1`, the activity change, negative = inhibition is -39.1% (inactive). With `NS(=O)(=O)c1ccc(NC(=O)C(=O)Nc2ccc3nc4n(c(=O)c3c2)CCCCC4)cc1` the figure was 13.4% (inactive). Under `CCn1nnc(NC(=O)c2cc(Cl)c(OC)c(Cl)c2)n1` stands 16.3% (inactive).

For the compound `O=C(Nn1cc(C(=O)N2CCN(c3ccccc3F)CC2)c2ccccc2c1=O)c1cnccn1`, the activity change, negative = inhibition is 43.2% (inactive).

With `CCCn1c2ccccc2c2cnn(CC(=O)NCCCN3CCCCC3CC)c(=O)c21` (stereo not given), the activity change, negative = inhibition was 5.34% (inactive) and -76.4% (active).

In the case of `C[C@@H]1CN([C@@H](C)CO)C(=O)c2cc(NC(=O)C3CC3)ccc2O[C@H]1CN(C)C`, the activity change, negative = inhibition is 34.3% (inactive).

As for `CCc1ccc(C(=O)C(C)OC(=O)CN2C(=O)NC3(CCCC3)C2=O)cc1` (stereo not given), the activity change, negative = inhibition is -31.9% (inactive). Turning to `OC[C@@H]1CN(Cc2ccc(-c3ccccc3)cc2)C[C@H](n2cnc3c(NC4CCCC4)ncnc32)O1`, the activity change, negative = inhibition is -84.2% (active). Take `COc1ccc(N(C)S(=O)(=O)c2ccc3c(c2)CC(C)N3C(=O)C2CC2)c(OC)c1` (stereo not given): the activity change, negative = inhibition was -22.8% (inactive).

On to `CCOc1cccc2cc(-c3cn4c(n3)sc3cc(C)ccc34)c(=O)oc12`, for which the activity change, negative = inhibition was 0.706% (inactive). For the compound `O=C(CCSc1ccccc1)N1CCN(c2ccccc2F)CC1`, the activity change, negative = inhibition is 72.3% (inactive). Turning to `CC(=O)c1cc(-c2ccccc2)[nH]c1N1CCCC1`, the activity change, negative = inhibition is 30.4% (inactive). With `Cc1ccc(NC(=O)CN2c3ccccc3S(=O)(=O)c3ccccc32)cc1F`, the activity change, negative = inhibition was 18.3% (inactive). With `Brc1cccc(-c2nnn3c2nc(NC2CCCCC2)c2ccccc23)c1` the figure was 34.7% (inactive).

Values taken from PubChem BioAssay AID1259415 (National Center for Advancing Translational Sciences (NCATS), 2018).
